This note sets out measurements from PubChem BioAssay AID1259343 (VanderVen Lab, College of Veterinary Medicine, Cornell …, 2017).

Screen size: about 6,200 compounds; about 2,900 (47%) were called active. So high a share suggests a set chosen from earlier hits. This is one part of the list. A number with no mark means an inactive call. Cut-off read from the data, not from the text of the source: active = inhibition above about 50%; inactive = the rest.

A short description of this assay: Mycobacterium tuberculosis growth inhibition, primary screen (AID 1259343). The note with it: inhibition: at 10 µM, stronger effect = higher value; outcome: 10 uM.
Regarding `CN(C)c1cc[n+](Cc2c(Cl)cccc2Cl)cc1`, the inhibition is 21.9%.

Take `CCCOc1ccc(F)cc1-c1cc(C(=O)NC2CCCCC2)[nH]n1`: the inhibition is 28%. In the case of `O=c1[nH]c(=S)[nH]nc1Cc1ccc(Cl)c(Cl)c1`, the inhibition was 96.8% (active). For the molecule `Cc1nc(C)c(CN2CCCC(C(=O)Nc3ccc(-c4cccc(F)c4)cc3)C2)nc1C` (stereo not drawn), the inhibition is 90.5% (active). For the molecule `COc1ccc(-c2coc3cc(O)cc(O)c3c2=O)cc1`, the inhibition was 88.5% (active).

As for `Clc1ccc(C2CCCN(Cc3nc(-c4ccccn4)no3)C2)cc1` (stereo not drawn), the inhibition was 73% (active). In the case of `CCOc1ccccc1OCCOc1ccccc1`, the inhibition was 27.6%.

On to `Cc1nc(N2CCCCC2)c2c3c(sc2n1)CC(C)CC3` (stereo not drawn), for which the inhibition was -32.2%. In the case of `Cc1nnc2sc(-c3ccccc3NC(=S)NC(=O)c3cc4ccccc4o3)nn12`, the inhibition was 57.4% (active). For the molecule `Cc1ccc(CNC(=O)N(C)Cc2cccs2)cc1F`, the inhibition is 74.8% (active). The same measure for `COc1cccc(C(CN2CCN(C(=O)C=C(C)C)CC2)OCc2cccc(Cl)c2)c1` (stereo not drawn): -4.3%; for `CCN(CC)S(=O)(=O)c1cccc(S(=O)(=O)c2ccc(Cl)c(Cl)c2)c1`: 1.03%; for `CCCCS(=O)(=O)NCC1CCCCC1`: 25.9%. For `CCn1c(=S)[nH]c2sc3c(c2c1=O)CCCC3`, the inhibition is 38.1%.

Take `CC(C)(C)OC(=O)CSc1ncnc2sc3c(c12)CCCC3`: the inhibition is 75.3% (active). For the molecule `O=c1c2cc(O)ccc2oc2ccc(O)cc12`, the inhibition was 87.5% (active).

On to `NCCc1cccc(OCCCc2ccccc2)c1`, for which the inhibition was 57.2% (active). For the molecule `O=C(Nc1ccc2c(c1)CN(C(=O)/C=C/c1cccs1)CC2)c1ccccn1`, the inhibition was 58.9% (active). In the case of `Fc1ccc(OCc2nnc3sc(C4CC4)nn23)cc1`, the inhibition is 67% (active). For `c1ccc(-c2cc(CSc3nnnn3C3CC3)no2)cc1` the value was 84.1% (active). In the case of `CCCS(=O)(=O)N1CCc2[nH]c3ccc(F)cc3c2C1`, the inhibition is 22.7%. `O=C(CCl)Nc1ccc(Oc2ccc(Br)cc2)cc1`: the inhibition is 18.2%. Regarding `C/C(=C\c1ccco1)CN1CCN(c2nc3cc(C)ccc3o2)CC1`, the inhibition is 94.4% (active). For `O=c1[nH]nc(SCc2ccccc2)c(=S)[nH]1`, the inhibition was 85.6% (active). With `O=C(CN1CCCc2cccc(F)c21)Nc1cccc(F)c1`, the inhibition is 2.21%. Turning to `O=C(CSc1nc2ccccc2s1)NCCN1C(=O)SC(=Cc2ccc3c(c2)OCO3)C1=O`, the inhibition was 4.39%.

Regarding `CCc1ccc(OCc2ccccc2C(=O)Nc2ccc3nc(C)cc(N)c3c2)cc1`, the inhibition was 33.8%.

As to `CCCCS(=O)(=O)NCCOc1ccc(C)cc1`, the inhibition is 75% (active). Consider `NC(Cc1ccc(C(F)(F)F)cc1)c1csc(Nc2cnccn2)n1` (stereo not drawn), for which the inhibition was 53% (active). Take `Clc1ccccc1-c1nnc(SCc2ccccc2)o1`: the inhibition is 74.3% (active). Take `CC(C)OCCCNC(=O)Cc1cc(-c2cc3ccccc3o2)on1`: the inhibition is 90.9% (active).

Turning to `O=C(O)C1C2C=CC(C2)C1C(=O)Nc1nc(-c2ccc(Cl)s2)cs1` (stereo not drawn), the inhibition was 35.5%. The same measure for `Cc1ccccc1-c1cnnc(NCCCn2ccc3ccccc32)n1`: 32.6%; for `NC(N)=NN=C1c2ccccc2-c2ccccc21`: -74.8%. As to `O=C1N(c2ccc3c(c2)OCO3)C(c2cccc(F)c2)C1(F)F` (stereo not drawn), the inhibition was 27%. The same measure for `O=C(NN=CC(Br)=Cc1ccccc1)c1cnccn1`: -13.9%; for `CN(Cc1ccc2c(c1)OCCO2)Cc1cc(-c2ccccc2)no1`: 37.6%; for `Cc1cc(/C=C(/Cl)c2nc(-c3cccs3)no2)cc(C)c1O`: 32.2%. Take `CN(C)C=Nc1nc(-c2ccc3ccccc3c2)cs1`: the inhibition was -25.4%. For `CCN(CCNC(=O)NCC1CCCC1)C(=O)OC(C)(C)C` the value was 47.4%; for `COc1cccc(-c2nnn(CCOc3ccccc3F)n2)c1`, 77.6% (active); for `Clc1ccc(NN=Cc2ccccn2)cc1Cl`, 14.1%.

Take `Cc1ccc(-c2csc3nc[nH]c(=S)c23)cc1C`: the inhibition is 31.2%.

In the case of `N#CC(=Cc1ccc(Sc2ccccc2)o1)C(=O)NC1CCCCC1`, the inhibition is 92.9% (active). On to `CSc1ccc(C=CC(=O)c2ccc3c(c2)OCCO3)cc1`, for which the inhibition was -10.1%.

As to `COc1ccc(-c2nc(CN3CCN(c4ccc(C)cc4C)CC3)c(C)o2)cc1`, the inhibition is 67.6% (active). For `Cc1cnc(NC(=O)C(C)Oc2cccc(Cl)c2)s1` (stereo not drawn), the inhibition was 9.6%. Take `Fc1ccccc1-c1nnc(SCc2cccc3ccccc23)o1`: the inhibition is 85.9% (active). For `Oc1c(Cl)cc(Cl)cc1C1=NNC(c2ccccc2F)C1` (stereo not drawn), the inhibition is 38.9%.

For `Cn1c(=O)c2c(S(C)=O)snc2n(C)c1=O` (stereo not drawn), the inhibition is 100% (active). Regarding `Cc1nc(-n2nc(C3CC3)cc2NC(=O)c2cccc(F)c2)[nH]c(=O)c1C`, the inhibition was 100% (active). As for `COc1ccc(Cl)cc1C(=O)Nc1cc(C2CC2)nn1-c1nc(C)cc(=O)[nH]1`, the inhibition was 99.9% (active). Take `O=C(NCC1COc2ccccc2O1)N1CCN(c2ccc(F)cc2)CC1` (stereo not drawn): the inhibition is 26.7%. The same measure for `Cn1cnc([N+](=O)[O-])c1Sc1ncnc2nc[nH]c12`: 56.7% (active); for `CC(C)SCC(=O)Nc1cnc2ccccc2c1`: 92.9% (active). For `COc1ccc(-c2nc(-c3ccccc3F)cs2)cc1OC` the value was 12.5%; for `COc1ccc(NCC(=O)NCC(F)(F)F)cc1Cl`, 95.5% (active). For `OCC(O)Cn1c2ccc(Br)cc2c2cc(Br)cc(Br)c21` (stereo not drawn) the value was 17.8%.

Take `Nc1ncc(CN2CCCC(C(=O)Nc3ccc(-c4ccco4)cc3)C2)cn1` (stereo not drawn): the inhibition result was “inactive”. Regarding `CN(C)CCNc1cc(-c2ccccc2)nc2c(-c3ccccc3)cnn12`, the inhibition is 70.7% (active).

With `COC(=O)c1cc(-c2ccc(OC)cc2)on1`, the inhibition is 30.9%. The same measure for `Cc1c(C(=O)NC2CCCCC2)oc2ccccc12`: 90.9% (active); for `CN(CCC(O)c1ccccc1)C(=O)c1cc(COc2cccc3cnccc23)on1` (stereo not drawn): 48.2%. Consider `CC1CCN(C(=O)CCc2nc(-c3ccc(F)cc3)no2)CC1`, for which the inhibition was 87.9% (active). The same measure for `COc1ccc(OCCSCc2nc3sc4c(c3c(=O)[nH]2)CCC(C)C4)cc1` (stereo not drawn): 54.4% (active); for `Clc1cccc(C2C=C(c3ccc(-c4ccccc4)cc3)Nc3nnnn32)c1Cl` (stereo not drawn): 93.5% (active); for `O=S(=O)(Nc1ccc(F)cc1F)c1ccc(Cl)cc1F`: -21.9%. With `O=C(c1ccc(-c2ccc(O)cc2)nc1)N1CCC(CCc2ccccc2)CC1`, the inhibition is 83.7% (active).

On to `Cc1ccc(C)c(-n2nnnc2SCCCC(=O)c2cccs2)c1`, for which the inhibition was -43%. `CCCCNC(=S)NNc1ncnc2sc(C)c(C)c12`: the inhibition is 65.6% (active). As to `Cc1ccc(-c2cnn3c(NCCOCCO)cc(C(C)(C)C)nc23)cc1`, the inhibition is -3.38%. With `O=C(CC(O)(c1ccccc1)C(F)(F)F)N1CCN(Cc2ccc(Cl)cc2)CC1` (stereo not drawn), the inhibition was 53.2% (active). `CC(=O)Nc1cccc2c1NCCC2`: the inhibition is -0.59%.

Consider `Nc1ccc(-c2nc3cc(Cl)ccc3o2)cc1`, for which the inhibition was 90.3% (active). As to `COc1cccc(-c2cc3c(Nc4ccc5c(c4)OCCO5)nccc3n2C)c1`, the inhibition is 61.1% (active). `c1nc(N2CCCCC2)c2c3c(sc2n1)CCCC3`: the inhibition was 30%. For `N#Cc1ccc(C=Nn2c(-c3ccc(F)cc3)csc2=Nc2cccnc2)cc1` the value was 97.7% (active); for `Cc1cccc(C(=O)Nc2cc(C3CC3)nn2-c2nc(C)cc(=O)[nH]2)c1`, 100% (active). As to `O=C(NCCC1CC2CCC1C2)c1ccc(N2CCOCC2)nc1` (stereo not drawn), the inhibition was 5.89%. For `O=C(Cc1cccc(Cl)c1)N1CCOC(COc2ccc3c(c2)CCCC3)C1` (stereo not drawn) the value was 44%; for `CCN1CCc2c(sc(NC(=O)C(C)(C)C)c2-c2nc3ccccc3s2)C1`, 100% (active); for `Cc1ccn2c(=O)nc(SCCc3ccccc3)nc2c1`, 88.3% (active). `O=C(CSc1nnnn1-c1ccccc1)NNC(=O)c1ccc(O)cc1O`: the inhibition is 11.6%. In the case of `Nc1nc2c3ccccc3nc(-c3ccccc3)n2n1`, the inhibition is 83.3% (active). Take `NC(CCCc1ccccc1)c1ccccc1` (stereo not drawn): the inhibition was 15.7%. As to `Cc1csc2cc(C(=O)NC3CC(C)CC(C)(C)C3)cnc12` (stereo not drawn), the inhibition was 41%. As for `Cc1nn(-c2ccccc2)c2[nH]cc(C(=O)Nc3ccc(N(C)C)cc3)c(=O)c12`, the inhibition was 29%.

`O=C(Nc1ccc(-c2ccco2)cc1)C1CCCN(C(=O)CCc2cnccn2)C1` (stereo not drawn): the inhibition was -19.9%. Turning to `Cc1cc(NC(=O)C23CC4CC(CC(C4)C2)C3)n(-c2nc3c(c(=O)[nH]2)CCC3)n1`, the inhibition is 101% (active). On to `CN(C)c1ccc(N=C2N=C(Nc3ccc(N(C)C)cc3)c3ccccc32)cc1`, for which the inhibition is 44.8%.

Take `COc1ccc(OCCCOc2ccc([N+](=O)[O-])cc2Cl)cc1`: the inhibition is 37.7%. As for `CCCCCCSC1=C(C#N)C2(CCCCC2)C(C#N)C(=O)N1` (stereo not drawn), the inhibition is 4.19%.

Regarding `O=C(CSc1nnc(SCC(=O)NC2CCCC2)s1)NC1CCCC1`, the inhibition is -2.28%.

With `O=C(c1scc2c1CCCC2)N1CCCC1`, the inhibition was 16.9%. With `Cc1ccc2ncn(Cc3nc(-c4ccc(C)c(F)c4)no3)c(=O)c2c1`, the inhibition is -6.02%. With `Cc1nc(Cc2nnc(SCC(=O)c3ccc(Cl)s3)o2)cs1`, the inhibition is 9.62%.

In the case of `COc1ccc(Oc2ccc(C(=O)NCCc3cnc[nH]3)cc2)cc1`, the inhibition is 52.5% (active).

With `O=S(=O)(NCCCNS(=O)(=O)c1ccc(Cl)cc1)c1ccc(Cl)cc1`, the inhibition was -18.2%.
